Reference: the antibiotic and cytotoxicity screens of Wong et al. (2023)
Among all 39,000 compounds or so, about 3,300 (8.5%) were called active. The list comes from a sample in which actives are over-represented; it also holds similar structures and randomly drawn compounds.

Tested on: HepG2
Test: cytotoxicity call (relative viability < 0.9)
Conditions: 10 µM

| SMILES | cytotoxicity call |
| --- | --- |
| COc1ccc(S(=O)(=O)Nc2ccc3c(c2)C(=O)N([C@H](C)CO)C[C@@H](C)[C@@H](CN(C)Cc2ccc(Oc4ccccc4)cc2)O3)cc1 | inactive |
| C[C@@H]1CN([C@@H](C)CO)C(=O)c2c(c3ccccc3n2C)-c2ccccc2CO[C@H]1CN(C)Cc1cccc(F)c1 | inactive |
| C[C@@H]1CCCCO[C@H](CN(C)C(=O)Cc2ccccc2)[C@@H](C)CN([C@@H](C)CO)C(=O)c2cc(NC(=O)CCC(F)(F)F)ccc2O1 | inactive |
| C[C@@H]1CN([C@@H](C)CO)C(=O)c2cccc(NC(=O)c3ccc(-c4nccs4)cc3)c2O[C@@H]1CN(C)Cc1ccc(Cl)c(Cl)c1 | active |
| C[C@@H]1CCCCO[C@H](CN(C)Cc2ccc(C(F)(F)F)cc2)[C@H](C)CN([C@@H](C)CO)C(=O)c2cc(NC(=O)Nc3ccc(C(F)(F)F)cc3)ccc2O1 | active |
| O=C(C[C@@H]1CC[C@H]2[C@@H](COC[C@H](O)CN2C(=O)Nc2cccc(Cl)c2)O1)NCc1ccccc1F | inactive |
| C[C@@H]1CN([C@H](C)CO)S(=O)(=O)c2ccc(C#Cc3cccc(F)c3)cc2O[C@@H]1CN(C)CC1CC1 | inactive |
| NS(=O)(=O)c1ccc(F)c([N+](=O)[O-])c1 | inactive |
| COc1c(OCCCN2CCOCC2)ccc2c1N=C(NC(=O)c1cnc(N)nc1)N1CCN=C21 | inactive |
| CCOc1cc2ncc(C#N)c(Nc3ccc(OCc4ccccn4)c(Cl)c3)c2cc1NC(=O)/C=C/CN(C)C | active |
| C[C@H](CO)N1C[C@H](C)[C@H](CN(C)Cc2ccc(Cl)c(Cl)c2)Oc2ccc(NC(=O)NC3CCCCC3)cc2C1=O | inactive |
| COc1ccc(S(=O)(=O)Nc2ccc3c(c2)C(=O)N([C@H](C)CO)C[C@@H](C)[C@H](CN(C)S(=O)(=O)c2ccc(Cl)cc2)OCCCC[C@H](C)O3)cc1 | inactive |
| C[C@@H]1CCCCO[C@H](CN(C)C(=O)c2ccccc2)[C@H](C)CN([C@@H](C)CO)C(=O)c2cc(NC(=O)Nc3cccc4ccccc34)ccc2O1 | inactive |
| COc1ccc(NC(=O)N(C)C[C@@H]2OCCCC[C@@H](C)Oc3ccc(NS(=O)(=O)c4cccs4)cc3C(=O)N([C@@H](C)CO)C[C@H]2C)cc1 | inactive |
| CC(C)NC(=O)Nc1cccc2c1O[C@H](CN(C)S(=O)(=O)c1ccc(F)cc1)[C@@H](C)CN([C@H](C)CO)C2=O | inactive |
| O=C1c2ccccc2[C@](Cc2ccccc2I)(C(=O)NCC(F)(F)F)[C@H](c2ccc(CO)cc2)N1C1CCCCC1 | inactive |
| C[C@H]1CN([C@@H](C)CO)C(=O)c2cc(C#Cc3ccc(F)cc3)cnc2O[C@H]1CN(C)Cc1ccccn1 | inactive |
